From PubChem BioAssay
Pin1 inh: inhibitors of human Pin1; Pin1 FP peptide displacement, HiFluor488, 10 min; Potency, µM (highest dose often 115 µM), for inactives: at the highest dose activity, negative = inhibition, actives largely listed as inhibitors; Q13526; 390,000 tested, 0.009% active; active = well fitted inhibition curve with a large enough effect in the polarisation, with a control signal flat, not every such curve was filed as active; inconclusive = small, poorly fitted or top-dose-only effect, or effect the other way, or a change in a side signal; inactive = no such curve, though single readings can be large or run the other way; the % refers to the polarisation; also: potency is read from the fitted curve at half-maximal effect
PI5P4K alpha inh: PI5P4K alpha (human) kinase inhibition | 330,000 tested, 1.2% active | PI5P4Kalpha enzyme, ADP-Glo luminescence, 60 min; active compounds read low | AID 652105 | P48426 | max response, %; active = max response of -50% or lower; inconclusive = between -30% and -50%; inactive = -30% or higher; also: value at the top dose of about 77 µM
Target sequence (P48426 whole entry, looked up): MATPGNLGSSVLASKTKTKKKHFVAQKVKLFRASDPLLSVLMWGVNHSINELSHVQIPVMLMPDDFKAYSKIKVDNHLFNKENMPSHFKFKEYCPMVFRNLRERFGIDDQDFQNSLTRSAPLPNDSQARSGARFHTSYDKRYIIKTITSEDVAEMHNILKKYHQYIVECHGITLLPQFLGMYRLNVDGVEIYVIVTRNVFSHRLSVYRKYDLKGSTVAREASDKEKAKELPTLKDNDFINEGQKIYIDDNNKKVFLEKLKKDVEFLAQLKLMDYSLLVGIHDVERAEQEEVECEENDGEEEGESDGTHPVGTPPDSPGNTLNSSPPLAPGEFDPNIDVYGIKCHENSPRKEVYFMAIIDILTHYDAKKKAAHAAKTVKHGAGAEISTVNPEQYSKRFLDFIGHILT
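Quantitative HTS of the MLSMR library against PI5P4Kalpha with substrate. ATP added last at 5 microM final; room temperature, 60 minutes. Remaining ATP depleted, ADP converted and read as luminescence.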
Tb PGK inh: T. brucei PGK inhibition. P07378. PGK/GAPDH coupled, Kinase-Glo luminescence, 60 min. Potency, µM (top dose mostly 57.5 µM), inactives show top-dose activity change, negative = inhibition, hits mostly inhibitors. 380,000 tested, 0.043% active; active = well fitted inhibition curve with a large enough effect; inconclusive = small, poorly fitted or top-dose-only effect; inactive = no such curve, though single readings can be large or run the other way; also: potency is read from the fitted curve at half-maximal effect; nearly all actives have a fitted effect of over 60% in size
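Recombinant glycosomal PGK reaction used 1,3-bisphosphoglycerate generated in-well by GAPDH (100nM final) in 100mM TEA pH 7.6, 5mM MgCl2, 0.01% Tween-20. After 60 minutes at room temperature, ATP was read by Kinase-Glo Plus luminescence end-point.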
PI4K2A inh: PI4K2A (human) kinase inhibition. purified PI4K2A, ADP-Glo luminescence, 1 h; active compounds read low. 420,000 tested, 0.13% active. activity change, negative = inhibition, % at 76.9 µM. AID 1346378. Q9BTU6; in the data active = activity change below about -50%; inconclusive = mostly about -30% to -49%;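 also: -100% = wells without enzyme as full effect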
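ADP-Glo luminescence measured ADP generated by PI4K2A enzyme (4 ug/mL before mixing) with 1.2 mM PI substrate (pre-mix) and 300 microM ATP (pre-mix). Tris pH7.5 buffer with MgCl2, Triton X-100; 1 h reaction at ambient temperature.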
* = called active by the depositor; i = inactive; u = inconclusive; x = no result shown; [ ] = dose if it differs, or a comment. The full list was thinned out, with hits kept by preference. Unless noted, % is scaled to controls: 0 for no effect and ±100 for the full control effect.

SMILES	Pin1 inh	PI5P4K alpha inh	Tb PGK inh	PI4K2A inh
Nc1nc(N)c2[nH]c(=S)[nH]c2n1	-8.0%	-51.7*	-5.0%	-25.2
NS(=O)(=O)c1ccc(N=Nc2ccc(=O)[nH]c2O)cc1	u	-79.8*	u	-9.9
O=[N+]([O-])c1cc2oc3c(c2c(C=NCc2ccncc2)c1O)CCCC3	4.6%	-80.8*	-10.3%	-12.8
CCOc1ccc(C2C(C#N)=C(N)SC(N)=C2C#N)c(OCC)c1	u	-62.8*	-1.8%	1.3
S=c1[nH]nc(-c2ccco2)n1/N=C/C=C/c1ccco1	u	-68.7*	-1.6%	-14.0
C#CCOCCOCCOCCNc1nc(N2CCN(C(=O)[C@H]([C@@H](C)CC)n3cc(CCC(=O)O)nn3)CC2)nc(N2CCN(C(=O)[C@H](CCCCN)n3cc(CC(C)O)nn3)CC2)n1 (some centres undefined)	-4.4%	-69.8*	i	2.9
COc1ccccc1NC(=O)Nc1nc(CC(=O)Nc2cccc(F)c2)cs1	5.4%	5.1	3.0%	-2.6
Nc1ccc(O)c(C(=O)O)c1	x	x	x	-6.8
O=C(CCCN1C(=O)/C(=C\c2ccccc2)SC1=S)Nc1ccc(O)cc1C(=O)O	-4.6%	-15.4	i	-10.2
CSc1nsc(SCC(=O)Nc2nncs2)n1	0.5%	-0.9	8.6%	2.9
CN(C)NC(=S)Nc1cccc(Cl)c1	-5.0%	1.5	i	-2.3
CC(=O)c1ccc(-n2c(-c3cc(-c4ccco4)[nH]n3)n[nH]c2=S)cc1	-12.3%	-56.8*	i	-0.8
CC(C)N=c1scc(-c2cccs2)n1/N=C/c1ccc(O)c(O)c1O	21.4%	-60.2*	-13.4%	-4.6
N#Cc1ccc(C(C(=O)NC2CCCCC2)n2c(=O)c(-c3ccco3)nc3ccccc32)cc1 (centres undefined)	x	-74.5*	x	-21.3
CC(=O)N(C)c1ccc(NC(=S)NC(=O)/C=C/c2ccco2)cc1	-4.5%	-28.5	-0.7%	-9.9
Cc1ccc(CN2CCN(C(=O)CC(C)C)CC2)cc1	-8.5%	1.9	-6.3%	0.9
COc1ccc(C=C2SC(=S)NC2=O)cc1	6.3%	-86.4*	i	-1.0
C[C@@H](NC(=O)c1ncn2c1C(=O)NC[C@@H]2C)c1ccccc1	x	0.4	i	-2.1
Cc1nc2[nH]c(=S)[nH]c2c(=O)[nH]1	-6.0%	-21.2	8.5%	10.1
CSc1ccccc1NC(=O)COc1ccc(Cl)cc1Cl	-2.8%	12.6	-2.3%	-9.9
Cc1sc2nc(SCC(=O)Nc3cccc(C(=O)O)c3)[nH]c(=O)c2c1C	0.8%	-73.0*	-3.4%	-13.6
Oc1cccc(C=Nc2cccc3ccccc23)c1O	x	-90.3*	4.0%	-29.9
Oc1c(Br)cc(Br)cc1/C=N/c1nccs1	-10.4%	-55.3*	-4.3%	-1.5
O=C(COC(=O)c1ccc(NS(=O)(=O)c2cccs2)cc1)NCc1ccco1	x	-71.5*	u	-29.6
COC(=O)/C(=C\C=C\c1ccccc1)NC(=O)c1ccccc1	-1.0%	-53.5*	-0.3%	-2.7
SMILES	Pin1 inh	PI5P4K alpha inh	Tb PGK inh	PI4K2A inh
Cc1cccc(C(=O)OCC(=O)N2CC(C)OC(C)C2)c1C (centres undefined)	1.9%	0.7	1.6%	2.9
O=C(/C=C/c1ccco1)NC(=S)Nc1ccccc1O	19.4%	-17.2	-5.2%	-5.0
Nc1ccccc1C(=O)N1CCc2ccccc21	0.6%	-4.7	-8.8%	-1.9
Oc1ccccc1C1C=C(c2ccc3c(c2)OCO3)NC(c2cccc(Cl)c2)N1 (centres undefined)	-0.5%	x	x	x
COCCN1C(=O)N[C@@H](c2cccc(C(F)(F)F)c2)C(C(=O)OC)=C1C	-6.6%	-3.8	-0.7%	-3.0
CC1=C(C(=O)OCc2ccccc2)C(c2ccccc2Cl)NC(=O)N1C (centres undefined)	u	3.0	i	10.9
CC(=O)/C=C/C=C1/C2CCC(C2)C1(C)C (centres undefined)	x	x	x	2.9
CC(=O)Nc1ccc(NC(=S)NC(=O)/C=C/c2ccco2)cc1	-18.2%	-63.8*	-2.8%	-19.8
COc1cc(/C=C(\C#N)c2[nH]nc(N)c2C#N)cc(OC)c1O	49.5%	-64.3*	-2.6%	6.1
Cc1ccc(-c2csc3nc(SCC(=O)Nc4ccc(Cl)c(C(=O)O)c4)[nH]c(=O)c23)cc1	-9.6%	-77.7*	-17.0%	-7.0
O=C1NC(=Nc2ccccc2Cl)S/C1=C\c1cc([N+](=O)[O-])ccc1O	u	-67.0*	-6.1%	-6.6
